Hits are enriched below; roughly 17% of the tested compounds scored in any of these assays.
HepG2 viability: HepG2 cytotoxicity, counter-screen for TGF-b inhibitors. HepG2 CAGA-GFP viability, ATP luminescence, 18 h. Potency, µM (highest dose often 46.1 µM), most hits filed as cytotoxic. 410,000 tested, 0.76% active. AID 588856
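CellTiter-Glo luminescence gave cytotoxicity after 18 hours at 37 degrees C. The cells were HepG2 CAGA-GFP in 1% FBS DMEM, stimulated with 500 pg/mL TGF-beta after compound addition. %Activity was normalised to no-cell wells (complete cell-killing) and DMSO (no toxicity), and curves were fitted and classified.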
TDP1 cell noCPT: qHTS for Inhibitors of human tyrosyl-DNA phosphodiesterase 1 (TDP1): qHTS in cells in absence of CPT; 420,000 tested, 15% active; Potency, µM (titrated, usually from 46.2 µM), actives largely listed as inhibitors; DT40 Tdp1-/- hTDP1 cells, no CPT, ATP luminescence, 48 h; also: nearly all actives have a fitted effect of over 55% in size
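Camptothecin absent (DMSO only). Human TDP1-complemented DT40 knockout cells, 400 cells/well, 37 °C for minimum 48 hr; ATP measured via CellTiter-Glo, 30 min dark incubation, luminescence.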
TDP1 cell CPT: growth inhibition of DT40 Tdp1-/-;hTDP1 cells with camptothecin (screen for TDP1 inhibitors) | Potency, µM (top dose mostly 46.2 µM), actives largely listed as inhibitors | 420,000 tested, 12% active | AID 686979 | chicken DT40 Tdp1-/-;hTDP1 cells + 20 nM CPT, ATP luminescence, 48 h; also: nearly all actives have a fitted effect of over 55% in size
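Cell growth measured by CellTiter-Glo luminescence after a minimum 48 h, 37 C compound exposure with 20 nM CPT in Tdp1-knockout DT40 cells stably expressing hTDP1, seeded 400/well; qHTS titration format.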
ATXN viability: cell viability loss in ATXN counter-screen. S2 cells (HEK-293 line with an ATXN2-luciferase reporter) viability, CellTiter-Fluor protease fluorescence, 24 h. 400,000 tested, 0.49% active. Potency, µM (titrated, usually from 56.7 µM), usual class: cytotoxic; also: nearly all actives have a fitted effect of over 40% in size
ATXN2 expr inh: reduces ATXN2 reporter expression in HEK-293 cells; 360,000 tested, 0.72% active; HEK-293 ATXN2-luciferase reporter, luminescence, 24 h; Potency, µM (doses to about 57 µM), hits mostly inhibitors; also: nearly all actives have a fitted effect of over 55% in size
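qHTS (up to 57 uM final) was run with 24 h compound exposure of reporter cells at 37 °C. Each well was multiplexed: SteadyGlo luminescence measured ATXN2-luciferase expression after a fluorogenic Gly-Phe-AFC viability readout (25 uM final).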
TGFb SMAD3 inh: TGF-b pathway inhibition; HepG2 CAGA-GFP TGF-b/SMAD3 reporter, GFP fluorescence, 18 h; TGF-beta stimulated, 500 pg/mL final; Potency, µM (top dose mostly 46.1 µM), most hits filed as inhibitors; 410,000 tested, 1.2% active; also: nearly all actives have a fitted effect of over 65% in size
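Read-out: total well GFP (ex488/em500-530) summed from mean per-cell fluorescence. Cells: HEPG2 CAGA-GFP, 1% FBS DMEM, 18 h at 37 degrees C with 500 pg/mL final TGF-beta. Unstimulated wells served as the full-inhibition control; stimulated DMSO wells = 0%.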
A number is an active result; 0 = inactive; ? = inconclusive; - = no result given; [ ] = dose if it differs, or a comment. Calls follow the shape of the dose curve; as a rule, active = well fitted curve in the direction sought with a large enough effect; inconclusive = small, poorly fitted or top-dose-only effect, or another doubt; inactive = no such curve, though single readings can be large; an effect the other way counts as inactive or inconclusive.

SMILES	HepG2 viability	TDP1 cell noCPT	TDP1 cell CPT	ATXN viability	ATXN2 expr inh	TGFb SMAD3 inh
CCOC(=O)CNc1nnc(SCC(=O)OCC)[nH]c1=O	0	?	0	0	0	0
Cc1cc(C)c(C(=O)NC2CCCc3c2cnn3-c2cccc(C)c2C)o1 (centres undefined)	0	?	20.6µM	0	0	0
Cc1ccc(NC(=O)CCc2c(C)nc3ncnn3c2C)nc1	0	?	0	0	0	0
Cc1ccc2sc(N(CCCN(C)C)C(=O)c3ccco3)nc2c1C	0	?	?	-	-	-
CCC1CCc2sc(C(=O)O)cc2C1 (centres undefined)	0	0	0	0	0	0
O=[N+]([O-])c1ccc(/C=N/N=C/c2ccc([N+](=O)[O-])o2)o1	0	0.731µM	0.291µM	?	16.8µM	?
OCC1(CCOc2ccccc2)CCN(CC2=Cc3cc(Cl)ccc3OC2)CC1	0	21µM	18µM	0	?	?
COc1ccc(C(=O)C2CCCN(Cc3c(F)ccc(F)c3F)C2)c(OC)c1 (centres undefined)	0	?	0	0	0	0
O=C(N/N=C/c1ccc(Cl)cc1)c1n[nH]c2c1CCCC2	0	0.92µM	0.58µM	?	0	?
Cc1ccc(S(=O)(=O)NNC(=O)C(=O)NNc2ccccn2)cc1	0	?	?	0	?	0
Cc1nc(NCc2cccc3c2OCO3)sc1-c1ccn(CC2CCCN(C)C2)n1 (centres undefined)	-	0	0[9.04 µM]	0	-	-
C=CCc1ccc(OCCCNCc2ccccc2)c(OC)c1	0	?	?	?	-	0
Cc1ccc2nc3sc(C(=O)N4CCOCC4)c(N)c3cc2c1	0	?	0	0	2.51µM	0
COc1ccc(-c2nc(C)c(CCNS(=O)(=O)c3cc(C)c(C)cc3C)s2)cc1	0	-	-	?	?	11.2µM
CCCCn1c(N)c(N(CCOC)C(=O)Cn2c(=O)oc3ccccc32)c(=O)[nH]c1=O	0	0	0	0	0	0
Cc1noc2ncnc(Sc3ccc(Br)cc3)c12	0	9.2µM	2.6µM	0	0	?
COc1cccc(NC2=CC(c3ccc(C(C)C)cc3)N(c3cccc(OC)c3)C2=O)c1 (centres undefined)	0	?	?	0	0	0
CC(=O)OCC(=O)[C@@]1(O)[C@H](C)C[C@H]2[C@@H]3C=C(C)C4=Cc5c(cnn5-c5ccccc5)C[C@]4(C)[C@@H]3[C@@H](O)C[C@@]21C	-	-	-	-	27µM	-
O=C(/C=C/c1ccco1)NC(=S)Nc1cc(-c2nc3ccccc3s2)ccc1Cl	0	23µM	12µM	?	0	0
CCN(CC)c1cc(C)c2cc(NC(=O)CNC(C)=O)ccc2n1	0	0	0	0	0	0
COc1ccc(C(=O)c2cn(CC(=O)Nc3cc(OC)cc(OC)c3)c3ccc(OC)cc3c2=O)cc1	0	?	0	-	-	0
CC(=O)N1CCN(c2ccc(OCc3nn(C)c(C)c3-c3cccc4c(CCCOc5cccc6ccccc56)c(C(=O)O)n(Cc5cccnc5)c34)cc2)CC1	-	-	-	-	0	-
COc1ccc(Nc2ccc(N3C(=O)CC(C)C3=O)cc2[N+](=O)[O-])cc1OC (centres undefined)	0	0	0	0	0	0
CN(C)CCCNc1cc(N2CCN(C3CCCCC3)CC2)c2noc3c2c1C(=O)c1ccccc1-3	16µM	21µM	23µM	-	-	0
O=C(NCCc1ccccc1)C(NS(=O)(=O)c1cccc2nsnc12)c1ccccc1 (centres undefined)	0	0	0	0	0	0
SMILES	HepG2 viability	TDP1 cell noCPT	TDP1 cell CPT	ATXN viability	ATXN2 expr inh	TGFb SMAD3 inh
Cc1ccc(C)c(OCc2cc(C(=O)N3C[C@@H](C)O[C@@H](C)C3)no2)c1	0	?	16.4µM	0	0	0
NCc1csc(NC(=O)Nc2cccc(C(F)(F)F)c2)n1	0	23µM	16µM	?	0	?
Cc1ccc2oc(C(=O)N(Cc3ccc(N(C)C)cc3)CC3CCCO3)c(C)c2c1 (centres undefined)	0	18µM	?	0	0	?
NNC(=O)/C(=N/Nc1ccccc1)S(=O)(=O)c1ccc(Cl)cc1	0	?	?	?	14µM	0
CC(C)(C)c1ccccc1NC(=O)Nc1nc(C(N)c2ccccc2Cl)cs1 (centres undefined)	0	?	?	?	0	?
CC(=O)c1cccc(NC(=O)C2Cc3c(-c4cccc(C(C)=O)c4)ccnc3O2)c1 (centres undefined)	0	14.6µM	16.4µM	0	?	0
Cc1cccc(OCC(=O)NCc2ccccc2)c1	0	0	0	0	0	0
CCN(CC)S(=O)(=O)c1ccc(Cl)c(NC(=O)COc2ccccc2[N+](=O)[O-])c1	0	23µM	?	0	0	0
COc1ccc(CC(=O)N/N=C(\C)c2cccc(NC(=O)C3CC3)c2)cc1	0	0	0	0	0	0
Cc1ccc(N2C(=O)NC(NC(=O)C3CC3)(C(F)(F)F)C2=O)cc1 (centres undefined)	0	0	0	0	0	0
Cc1cc(C)c2nc(-c3ccccn3)cc(C(=O)NCc3cc(C)n(C)n3)c2c1	0	?	0	0	0	0
COCc1ccc(C(=O)NC2CCCc3c2cnn3-c2cc(C)cc(C)c2)s1 (centres undefined)	0	20.6µM	?	0	0	?
CC1=CC(C)(C)n2c(O)c(C3=NC(=S)NC3=O)c3cc(OC(=O)c4cccc5ccccc45)cc1c32	0	23.1µM	?	?	0	0
COc1ccc(C(=O)NCC(c2cccnc2)N2CCc3ccccc32)cc1OC (centres undefined)	0	20.6µM	14.6µM	-	-	0
Cc1cccc(N=C2NC(=O)/C(=C/c3cccn3C)S2)c1C	0	8.2µM	?	?	0	0
CC(=O)c1cc(F)c(N2CCN(C(=O)C(C)(C)C)CC2)cc1C	0	21µM	21µM	0	0	0
COc1ccccc1N1CCN(C2CC(=O)N(c3ccc(Cl)cc3)C2=O)CC1 (centres undefined)	0	0	0	?	0	?
Brc1ccc(-c2nc3c4ccccc4ccn3c2Cc2ccccc2)cc1	0	8.2µM	16µM	?	0	0
CC(C)c1ccc(NC(=O)Cc2cn(C)c3ccccc23)cc1	0	16µM	0	0	0	0
Cc1onc(-c2c(F)cccc2Cl)c1C(=O)Nc1nccs1	0	?	0	0	0	0
